Results on eight molecules are retold here after PubChem BioAssay (NCI).

Common to all, as to test: NCI-60 one-dose screen, 48 h (100 = growth as untreated, 0 = no growth, -100 = all killed)
For experiment [1], the system named is HCT-15 colon. The following applies: 10 µM unless noted.
The test system of experiment [2] is HT29 colon. The following applies: 10 µM unless noted.
Experiment [3] relates to SNB-75 CNS. The following applies: 10 µM unless noted.
For experiment [4], the system named is SNB-19 CNS. To be noted: 10 µM unless noted.
Experiment [5] deals with U251 CNS. To be noted: 10 µM unless noted.
Experiment [6] deals with PC-3 prostate. The following applies: 10 µM unless noted.
Experiment [7] deals with SK-MEL-5 melanoma. The following applies: 10 µM unless noted.
The subject of experiment [8] is UACC-62 melanoma. The following applies: 10 µM unless noted.
Experiment [9] relates to LOX IMVI melanoma. The following applies: 10 µM unless noted.
The subject of experiment [10] is SK-MEL-28 melanoma. The following applies: 10 µM unless noted.
The test system of experiment [11] is SK-MEL-2 melanoma. To be noted: 10 µM unless noted.
Experiment [12] concerns EKVX NSCLC. To be noted: 10 µM unless noted.
Experiment [13] relates to SN12C renal. To be noted: 10 µM unless noted.
The test system of experiment [14] is UO-31 renal. To be noted: 10 µM unless noted.
Experiment [15] deals with TK-10 renal. The following applies: 10 µM unless noted.
The subject of experiment [16] is ACHN renal. The following applies: 10 µM unless noted.
The test system of experiment [17] is CAKI-1 renal. To be noted: 10 µM.
Experiment [18] concerns A498 renal. To be noted: 10 µM unless noted.
The test system of experiment [19] is CCRF-CEM leukemia. To be noted: 10 µM unless noted.
For experiment [20], the system named is MOLT-4 leukemia. To be noted: 10 µM unless noted.

The structures appear in SMILES notation. The panel holds about 83,000 compounds, 20% with a hit somewhere; the sample as a whole holds those more often.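 The endpoint reported here, percent growth, reads 100 for growth as untreated, 0 for no net growth and -100 for all cells dead.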 A number with no mark means an inactive call. Activity calls are given as the source filed them. The calls were made as follows: active = growth percent below 10; inactive = the rest.

On to `C#Cc1ccc(NC(=O)c2ccc(/C=C/C(=O)c3nccn3C)cc2)c(F)c1`, for which the growth in [1] is 7.76% (active); in experiment [2], 15.8%; in experiment [3], 17.7%; in experiment [4], 23%; in experiment [5], 5.03% (active); in experiment [6], 29.9%. In addition, the growth is 60.5% in experiment [7]; 29.9% in experiment [8]; -60.8% (active) in experiment [9]; 84% in experiment [10]; 103% in experiment [11]; 36% in [12]. In addition, the growth in [13] was 16.3%; in [14], 41.8%; in [15], 89.4%; in experiment [16], 37.7%; in experiment [17] it was 37.3%; in experiment [18], 78.7%. Also, the growth is 7.54% (active) in experiment [19] and 16.2% in experiment [20].
As to `Cc1ccc(S(=O)(=O)N/N=C/c2cn(-c3ccc(F)cc3)nc2-c2ccc(S(C)(=O)=O)cc2)cc1`, the growth was 99.4% in experiment [1]; 105% in [2]; 110% in experiment [3]; 97.1% in experiment [4]; 101% in [5]; 95.4% in [6]. In addition, the growth in [7] was 102%; in experiment [8], 91.6%; in [9], 100%; in [10], 106%; in experiment [11] it was 102%; in [12], 96.6%. In addition, the growth in experiment [13] was 99.8%; in [14], 89.8%; in experiment [15] it was 103%; in experiment [16], 102%; in [17], 98%; in [18], 87.5%. Also, the growth in experiment [19] is 103%; in experiment [20], 106%.
As to `COc1ccc2c(c1)oc1c3[nH]c4ccccc4c3c3c(c21)C(=O)N(O)C3=O`, the growth in experiment [1] was 50.5%; in [2], 38.3%; in [3], 39.7%; in [4] it was 32.6%; in experiment [5], 15.7%; in experiment [6], 45.4%. Also, the growth is -22.1% (active) in experiment [7]; 12.4% in [8]; -76% (active) in experiment [9]; 76.3% in experiment [10]; 70.8% in experiment [11]; 92.5% in experiment [12]. Besides, the growth in [13] was 40.5%; in experiment [14] it was 22.4%; in experiment [15] it was 119%; in [16], 11.5%; in experiment [17] it was 19.6%; in [18], -1.48% (active). Moreover, the growth in experiment [19] is 6.73% (active); in experiment [20] it was -2.02% (active).
For the molecule `C#C[C@]1(O)CC[C@H]2[C@@H]3CC=C4c5sc(C6CCOCC6)nc5CC[C@]4(C)[C@H]3CC[C@@]21C`, the growth in experiment [1] is 36.1%; in [2] it was 44.2%; in experiment [3], 78.9%; in experiment [4], 86.1%; in experiment [5], 57.6%; in [6], 63.2%. For the same molecule, the growth in [7] is 85.2%; in [8], 64.7%; in experiment [9] it was 65.8%; in [10], 56.5%; in experiment [11] it was 94.6%; in experiment [12], 84.2%. For the same molecule, the growth is 82.9% in experiment [13]; 83.9% in experiment [14]; 113% in [15]; 88.2% in [16]; 84.5% in experiment [17]; 96.9% in experiment [18]. Moreover, the values for the growth in experiment [19] and in experiment [20] were 52.3% and 38.3%, respectively.
For the molecule `COc1ccccc1N1CCN(C2=NN=C(c3cccc(Cl)c3)c3ccccc3C2)CC1`, the growth in experiment [1] was 15.8%; in experiment [2], -3.52% (active); in experiment [3] it was 19.7%; in experiment [4], 41.2%; in [5] it was 20.7%; in experiment [6], 23.5%. Further, the growth in [7] is -6.03% (active); in experiment [8], 31.6%; in experiment [9], 24.8%; in experiment [10] it was 60.7%; in experiment [11], 0.738% (active); in [12], 40.9%. The growth in experiment [13] is 21.2%; in experiment [14] it was 24%; in experiment [15], 27.8%; in experiment [16], 28.5%; in experiment [17] it was 29.7%; in experiment [18] it was -16.6% (active). The growth in experiment [19] was 10.1%; in [20] it was 17.6%.
Turning to `C#C[C@]1(O)CC[C@H]2[C@@H]3CC=C4c5sc(-c6ccccn6)nc5CC[C@]4(C)[C@H]3CC[C@@]21C`, the growth was 68.9% in experiment [1]; 68.2% in [2]; 37.4% in [3]; 72.4% in experiment [4]; 51.1% in experiment [5]; 51.9% in experiment [6]. Further, the growth in experiment [7] is 91%; in [8], 67.6%; in experiment [9], 62.9%; in experiment [10], 44.3%; in [11], 70.7%; in [12], 77.7%. Moreover, the growth in experiment [13] is 87.2%; in [14], 35.8%; in experiment [15], 104%; in experiment [16] it was 75.8%; in experiment [17], 87.7%; in experiment [18] it was 70.6%. For the same molecule, the growth in experiment [19] is 37.5%; in experiment [20], 21.7%.
Regarding `CCNCc1c(-c2cccc(OC(F)(F)F)c2)[nH]c2ccc(N3CCCC3)cc2c1=O`, the growth is 9.2% (active) in experiment [1]; 7.01% (active) in experiment [2]; -5.02% (active) in experiment [3]; 19.8% in [4]; 20% in experiment [5]; 14.6% in experiment [6]. The growth in [7] is 15.5%; in experiment [8], 30.3%; in [9] it was 21.9%; in experiment [10], 48%; in experiment [11], 42.3%; in experiment [12] it was 88.1%. The growth is 28.2% in [13]; 31.9% in experiment [14]; 90.5% in [15]; 34.4% in experiment [16]; -9.12% (active) in experiment [17]; -13.6% (active) in experiment [18]. The growth in experiment [19] is 7.62% (active); in experiment [20], 18.4%.
In the case of `Cn1c2ccccc2c2c3c(c4c5ccc(Br)cc5oc4c21)C(=O)N(O)C3=O`, the growth in [1] was 74.6%; in experiment [2], 86.6%; in experiment [3], 54.3%; in [4] it was 69.5%; in experiment [5] it was 60.5%; in experiment [6], 65.8%. Besides, the growth was 75.6% in [7]; 49.2% in [8]; -88.8% (active) in experiment [9]; 105% in experiment [10]; 98.6% in experiment [11]; 96.6% in experiment [12]. Moreover, the growth in [13] is 92.7%; in [14], -91.6% (active); in experiment [15], 101%; in experiment [16], 69.5%; in [17], 40.4%; in experiment [18], -6.15% (active). Besides, the growth in [19] was 14.6%; in experiment [20], 7.13% (active).
